Source: PubChem (several laboratories)
PrP 5UTR inh: inhibition of PrP 5' UTR reporter expression | cell-based PrP 5' UTR mRNA reporter, plate reader | inhibition, % (test concentration not listed) | 340,000 tested, 0.35% active | AID 488862, 2010; in the data active means inhibition above about 52%; further: 0 = median of the neutral control wells
SARS 3CLpro inh: SARS-CoV 3CLpro protease inhibitors, primary screen, biochemical, quenched FRET. Replicase polyprotein 1ab (Severe acute respiratory syndrome coronavirus), P0C6X7. recombinant SARS-CoV 3CLpro, quenched FRET peptide cleavage. inhibition, % at 6 µM. 290,000 tested, 0.14% active. AID 1706, 2009; in the data active means inhibition above about 12%
PrPC TRFRET: inhibitors of human cell surface prion protein PrPC, primary screen, cell-based, TR-FRET; Major prion protein (Homo sapiens), P04156; TR-FRET read-out; inhibition, % at 13.8 µM; 370,000 tested, 0.43% active; AID 720596, 2013; in the data active means inhibition above about 24%; further: 0% = median of the test wells and 100% = reference compound wells
Mtb hypoxia inh: PubChem AID 1159583; 300,000 tested, 0.1% active; M. tuberculosis hypoxia-regulated fluorescent reporter, fluorescence; fluorescence inhibition, % (concentration not given with the values); in the data active means fluorescence inhibition mostly above about 23%, no sharp cut-off; inactive means mostly below about 17%
BJeLR viability: MLPCN primary cell-based screen for lethality selective to Ras in HRASV12 cells. BJeLR (HRASV12) viability, CellTiter-Glo ATP luminescence, 48 h. inhibition, % (test concentration not listed). 300,000 tested, 0.17% active. AID 1554, 2009; in the data active means inhibition above about 50%; inconclusive means no clear call, values can overlap the other calls
RecA splice inh: Mtb RecA intein splicing inhibitors, primary screen, biochemical, fluorescence, HTS | Protein RecA (Mycobacterium tuberculosis (strain ATCC 25618 / H37Rv)), P9WHJ3 | cell-free RecA intein splicing | 290,000 tested, 0.75% active | inhibition, % (test concentration not listed); in the data active means inhibition above about 30%; inconclusive means no clear call, values can overlap the other calls;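 further: 0% = vehicle wells and 100% = reference inhibitor control wells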
Target sequence (P9WHJ3 whole entry, looked up, canonical isoform): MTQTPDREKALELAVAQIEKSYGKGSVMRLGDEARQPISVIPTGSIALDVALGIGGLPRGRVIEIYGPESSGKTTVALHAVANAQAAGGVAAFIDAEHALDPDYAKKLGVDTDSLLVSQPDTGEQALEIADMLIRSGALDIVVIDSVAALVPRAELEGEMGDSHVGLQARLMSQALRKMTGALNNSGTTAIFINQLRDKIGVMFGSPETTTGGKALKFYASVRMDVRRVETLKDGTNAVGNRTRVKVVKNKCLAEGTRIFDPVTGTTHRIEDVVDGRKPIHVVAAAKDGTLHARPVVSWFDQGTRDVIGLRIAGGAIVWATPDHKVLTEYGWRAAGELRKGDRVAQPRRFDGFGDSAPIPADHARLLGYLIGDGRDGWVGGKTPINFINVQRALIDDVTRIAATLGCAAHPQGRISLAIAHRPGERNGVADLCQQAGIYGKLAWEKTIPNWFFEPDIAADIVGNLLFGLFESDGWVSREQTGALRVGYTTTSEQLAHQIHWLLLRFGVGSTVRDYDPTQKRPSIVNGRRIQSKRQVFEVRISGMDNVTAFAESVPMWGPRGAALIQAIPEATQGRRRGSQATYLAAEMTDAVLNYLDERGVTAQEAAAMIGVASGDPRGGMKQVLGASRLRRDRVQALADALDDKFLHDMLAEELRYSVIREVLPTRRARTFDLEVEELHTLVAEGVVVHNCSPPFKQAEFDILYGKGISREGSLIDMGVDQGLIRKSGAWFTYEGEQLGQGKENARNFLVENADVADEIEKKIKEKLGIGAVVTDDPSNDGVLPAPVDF
PrP 5UTR single: prion 5' UTR mRNA inhibition, cherry-pick retest; shares compounds with PrP 5UTR inh; cell-based prion protein 5' UTR reporter, plate reader; inhibition, % at 2.5 µM; 1,100 tested, 48% active; AID 504592, 2011; in the data active means inhibition above about 54%; inconclusive means no clear call, values can overlap the other calls
An asterisk follows results filed as active. The list is not random: actives were taken first. Their share in the collection is about 1.4%.

How did COc1ccc(C(=O)O/N=C(\N)c2ccccn2)cc1 do in these assays?
PrP 5UTR inh: 88*; SARS 3CLpro inh: -2; PrPC TRFRET: 1; BJeLR viability: -1; RecA splice inh: 0; PrP 5UTR single: 94*

What do the screens show for `COc1ccc(CNC(=O)CC(C)=NNC(=O)COc2ccccc2)cc1`?
Mtb hypoxia inh: 7

Results for O=C(O)c1ccc(C=NN=Cc2ccco2)cc1 ?
PrP 5UTR inh: 62*; PrPC TRFRET: -4; PrP 5UTR single: 0

How did Cc1ccc(-c2nnc(SCC(=O)Nc3ccccc3F)o2)cc1 do in these assays?
PrP 5UTR inh: 89*; SARS 3CLpro inh: 3; PrPC TRFRET: -2; BJeLR viability: 56*; RecA splice inh: 4; PrP 5UTR single: 88*

How did CC(=O)N(C(C)=O)c1ccc2nc(C)[nH]c(=O)c2c1 do in these assays?
PrP 5UTR inh: -11; SARS 3CLpro inh: -5; PrPC TRFRET: 4; Mtb hypoxia inh: 11; BJeLR viability: 8; RecA splice inh: -3

What do the screens show for `N=c1ccn2c(n1)O[C@H]1[C@@H](CO)[C@H](O)O[C@H]12`?
PrP 5UTR inh: 52*; PrPC TRFRET: 0; PrP 5UTR single: 38

How did O=C(O)c1cccc(-c2noc(-c3cccc(Cl)c3)n2)c1 do in these assays?
PrP 5UTR inh: 81*; PrPC TRFRET: 3; Mtb hypoxia inh: 3; PrP 5UTR single: 84*

Results for O=c1c2ccccc2nc2c3ccccc3c3nncn3n12 ?
PrP 5UTR inh: -12; SARS 3CLpro inh: 3; PrPC TRFRET: 0; Mtb hypoxia inh: 0; BJeLR viability: 4; RecA splice inh: 0

What do the screens show for `O=C(NC(Cc1ccc(Br)cc1)C(=O)O)OCC1c2ccccc2-c2ccccc21` (stereo not given)?
Mtb hypoxia inh: 1

Results for CN(C)CCCNC(=O)CC(c1ccccc1)c1ccccc1O (stereo not given) ?
PrP 5UTR inh: 71*; SARS 3CLpro inh: -1; PrPC TRFRET: -6; BJeLR viability: -4; PrP 5UTR single: -18

Results for CN(C)CCN1C(=O)c2cccc3cc([N+](=O)[O-])cc(c23)C1=O ?
PrP 5UTR inh: 66*; PrPC TRFRET: -17; PrP 5UTR single: 84*

What do the screens show for `O=C(O)c1ccc(NN=Cc2ccncc2)cc1`?
Mtb hypoxia inh: 3

What do the screens show for `Cc1ccc(C(=O)Cn2nnc3ccccc32)cc1`?
PrP 5UTR inh: -95; SARS 3CLpro inh: 6; PrPC TRFRET: -3; Mtb hypoxia inh: 5; BJeLR viability: -2; RecA splice inh: -1

How did COc1cc(C=NNS(=O)(=O)c2ccccc2)c(OC)c(OC)c1 do in these assays?
Mtb hypoxia inh: -6

Results for Cc1[nH]nc2ccc(-c3cncc(OC[C@@H](N)Cc4c[nH]c5ccccc45)c3)cc12 ?
PrP 5UTR inh: 95*; PrP 5UTR single: 91*

Results for N#CC1(Nc2ccc(S(N)(=O)=O)cc2)CCCC1 ?
PrP 5UTR inh: 74*; PrPC TRFRET: 9; PrP 5UTR single: -13

How did CCc1ccn2cc(-c3ccc4c(c3)OCO4)nc2c1 do in these assays?
PrP 5UTR inh: 74*; SARS 3CLpro inh: 0; PrPC TRFRET: -1; Mtb hypoxia inh: 9; BJeLR viability: 15; RecA splice inh: 4; PrP 5UTR single: 84*

How did O=C(O)c1ccc(COc2ccc(CO)cc2Cl)cc1 do in these assays?
PrP 5UTR inh: -62; SARS 3CLpro inh: -2; PrPC TRFRET: 0; Mtb hypoxia inh: 13; BJeLR viability: 2; RecA splice inh: 1

How did CCCN1CCC(=O)N(C(CSc2ccccc2)CC(C)C)CC1 (stereo not given) do in these assays?
Mtb hypoxia inh: -4

How did O=[N+]([O-])c1c(NCCCO)cc(Sc2ccc(Cl)cc2)c2nonc12 do in these assays?
PrP 5UTR inh: -19; SARS 3CLpro inh: -2; PrPC TRFRET: 1; Mtb hypoxia inh: 17; BJeLR viability: -3; RecA splice inh: 20

How did c1ccc(-c2noc(-c3ccc4ccccc4c3)n2)nc1 do in these assays?
PrP 5UTR inh: 89*; SARS 3CLpro inh: 1; Mtb hypoxia inh: 7; BJeLR viability: 19; RecA splice inh: 0; PrP 5UTR single: 87*

Results for CCOC(=O)c1[nH]c2c(c1C)C(=O)CC(c1ccco1)C2 (stereo not given) ?
PrP 5UTR inh: 61*; SARS 3CLpro inh: 5; PrPC TRFRET: 1; BJeLR viability: 42; RecA splice inh: 1; PrP 5UTR single: 93*

Results for Cc1cc(-c2ccccc2)n(-c2cc(N/N=C/c3ccccc3O)ncn2)n1 ?
PrP 5UTR inh: 76*; SARS 3CLpro inh: 5; PrPC TRFRET: -4; PrP 5UTR single: 90*

What do the screens show for `Cc1cc(Cl)ccc1NC(=S)N1CCN(Cc2ccccc2)CC1`?
PrP 5UTR inh: 51*; SARS 3CLpro inh: -3; PrPC TRFRET: 1; Mtb hypoxia inh: -2; BJeLR viability: -11; RecA splice inh: 5; PrP 5UTR single: 9

What do the screens show for `CN(C)c1ccc(/C=C2\SC(N3CCCCC3)=NC2=O)cc1`?
PrP 5UTR inh: 57*; SARS 3CLpro inh: -5; PrPC TRFRET: 1; Mtb hypoxia inh: 8; BJeLR viability: -14; RecA splice inh: -15; PrP 5UTR single: 42

Results for O=C(N/N=C/c1c(O)ccc2ccccc12)c1cccnc1 ?
PrP 5UTR inh: 32; SARS 3CLpro inh: 12; PrPC TRFRET: -1; BJeLR viability: 35; RecA splice inh: -10

Results for COCC(C)n1c(C)cc(C(=O)COC(=O)c2cccn2C)c1C (stereo not given) ?
PrP 5UTR inh: 67*; PrPC TRFRET: -6; Mtb hypoxia inh: -2; PrP 5UTR single: inconclusive
